About 83,000 compounds went through this panel and 20% of them were active in at least one assay; those are over-represented in the sample as a whole.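 Single-dose data. Exposure time 48 hours. Values below 10 considered active.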 Values without a mark were called inactive. The source made the active and inactive calls.
System: SK-MEL-5 melanoma
Assay: NCI-60 one-dose screen, 48 h (100 = growth as untreated, 0 = no growth, -100 = all killed)
Settings: 10 µM unless noted

Going from `CCOC(=O)c1cn2ncnc(Oc3ccc(NC(=O)NC4CCCCC4)c(Cl)c3)c2c1C` to `CCOC(=O)c1c(C)nc2c(c1N)CC(=O)N2Cc1cc(F)cc(Cl)c1`, the growth falls from 84.5% to 74.9%.

First: CS(=O)(=O)c1cccc(-c2c(-c3cccc(OS(N)(=O)=O)c3)nc3sccn23)c1
Second: O=c1oc2c(cnc3ccccc32)cc1-c1ccsc1
The growth of the first is lower: 96.6% for the first, 96.8% for the second.

First: O=C(NNc1nccc(Nc2ccc(S(=O)(=O)Nc3ccncc3)cc2)n1)c1ccccc1
Second: c1ccc(C2=NN[C@H](c3cn(-c4ccccc4)nc3-c3ccccc3)C2)cc1
The growth of the first is higher: 102% for the first, 64% for the second.

Compared with `C[C@]12CC[C@@H]3c4ccc(O)c([N+](=O)[O-])c4CC[C@H]3[C@@H]1CCC2=O`, `Cc1cccc2c1NC(=O)C2(c1ccc(O)cc1)c1ccc(O)cc1` is higher in growth: 82.3% for the first, 96.5% for the second.

First: O=C(c1ccc(-c2nc(CSc3nc4ccccc4s3)no2)cc1)N1CCSCC1
Second: COc1ccc2nc(NC(=O)CSc3nnc4n3S(=O)(=O)c3ccccc3N4C)sc2c1
The growth of the first is lower: 24.6% for the first, 95.1% for the second.

First: CCS/C(Nc1ccccc1)=C(\C#N)C(=O)N/N=C/c1ccc(Cl)cc1Cl
Second: CCOC(=O)/C=C1\S/C(=N\Nc2cc(=O)[nH]c3ccc(Cl)cc23)N(c2ccccc2)C1=O
The growth of the first is lower: 12.4% for the first, 98.9% for the second.

First: Cc1ccccc1NC(=O)c1sc2nc(C)c(C(=O)/C=C/c3ccccc3)cc2c1N
Second: CN1C(=O)/C(=C/c2ccc(C(=O)Nc3ncc(Cc4ccc(Cl)cc4)s3)cc2)SC1=S
The growth of the first is lower: 17.7% for the first, 26.2% for the second.

First: CC(C)n1cnc2c(=S)nc[nH]c21
Second: C#CCn1cnc2c(Nc3cccc(NC(=O)C=C)c3)ncnc21
The growth of the first is higher: 103% for the first, 88.7% for the second.

Compared with `O=C1c2c(c3c4ccccc4[nH]c3c3ccc4ccccc4c23)C(=O)N1CCN1CCCCC1`, `O=C1c2cccc3cccc(c23)C(=O)N1N1C(=O)c2cccc3c(N4CCOCC4)ccc(c23)C1=O` is higher in growth: 55.4% for the first, 101% for the second.

Compared with `CC(=O)OCc1nc(C#N)c(N(C)C)o1`, `CCOP(=O)(OCC)c1nc(-c2ccccc2)oc1NCc1cccnc1` is lower in growth: 105% for the first, 103% for the second.

Going from `O=C(COc1ccc(-c2nc3ccccc3[nH]2)cc1)N=Nc1c(O)[nH]c2ccc(Cl)cc12` to `C=CCn1c(SCC(=O)Nc2ccc(C(=O)/C=C/c3cc4cc(OC)ccc4nc3Cl)cc2)nnc1-c1ccc(Br)cc1`, the growth falls from 94.9% to 82.9%.

`CCn1c(=S)[nH]c2c(=O)n(C)c(=O)n(C)c21` was tested, and the growth was 106%.

`COc1cc(/C=C\c2cc(/C=C\c3ccc(O)c(OC)c3)n(C(=O)COc3ccc(Cl)cc3Cl)n2)ccc1O` was tested, and the growth was -12.9% (active).
`COc1cc(-c2cc(-c3ccc(N(C)C)cc3)nc(N3CCC(O)CC3)c2C#N)cc(OC)c1OC` was tested, and the growth was -99% (active).
For `CCN(CC)CCCN1C(=O)c2c(c(C)c3c(oc4cc(O)ccc43)c2C)C1=O`, the growth was -97.7% (active).
In the case of `c1cc2[nH]ncc2cc1-c1nc2ccc3[nH]ncc3c2c2c1CCCC2`, the growth is reported as -56.1% (active).

System: UACC-62 melanoma
Assay: as above
Settings: 10 µM unless noted

Going from `Cc1ccc(-c2csc(NC(=O)CN3CCN(c4cc5c(cc4F)c(=O)c(C(=O)O)cn5C4CC4)CC3)n2)cc1` to `O=C(c1ccc(-c2nc(CSc3nc4ccccc4s3)no2)cc1)N1CCSCC1`, the growth rises from 19.1% to 59.9%.

First: CC(=O)N(N=Nc1ccccc1)c1cccc2ccccc12
Second: Clc1ccc(CNc2c3ccccc3nc3ccccc23)cc1
The growth of the first is higher: 75.3% for the first, 70.7% for the second.

Going from `Cc1ccc(-c2nc(/C=C3/C(=O)Nc4ccccc43)c3ccccn23)cc1` to `Cc1cccc2c1NC(=O)C2(c1ccc(O)cc1)c1ccc(O)cc1`, the growth falls from 84.5% to 83.8%.

Going from `CC(C)c1ccc(NC(=O)Nc2ccc(NC(=O)CCCC(=O)NOCc3ccccc3)cc2)cc1` to `CC(C)CCNC(=O)Cn1cccc(NC(=O)OCc2ccccc2)c1=O`, the growth rises from 89.2% to 111%.

Compared with `C=C(C)[C@@H]1CC[C@]2(C(=O)OC)CC[C@]3(C)[C@H](CC[C@@H]4[C@@]5(C)C/C(=C/NC(N)=S)C(=O)C(C)(C)[C@@H]5CC[C@]43C)[C@@H]12`, `C[C@]12CC[C@@H]3c4ccc(O)c([N+](=O)[O-])c4CC[C@H]3[C@@H]1CCC2=O` is lower in growth: 87.4% for the first, 87.3% for the second.

Compared with `C/C(=C(/c1ccc(Cl)cc1)c1ccc(OCCN2CCCC2)cc1)c1ccc(Cl)cc1`, `CN1C(=O)/C(=C/c2ccc(C(=O)Nc3ncc(Cc4ccc(Cl)cc4)s3)cc2)SC1=S` is lower in growth: 93.9% for the first, 21.4% for the second.

Going from `Cc1nc2sc(C(=O)Nc3ccccc3)c(N)c2cc1C(=O)c1ccccc1` to `CCOC(=O)/C=C1\S/C(=N\Nc2cc(=O)[nH]c3ccc(Cl)cc23)N(c2ccccc2)C1=O`, the growth rises from 17.4% to 89.4%.

Compared with `CCOC(=O)c1cn2ncnc(Oc3ccc(NC(=O)NC4CCCCC4)c(Cl)c3)c2c1C`, `CCOC(=O)c1c(C)nc2c(c1N)CC(=O)N2Cc1cc(F)cc(Cl)c1` is lower in growth: 80.4% for the first, 78% for the second.

Compared with `CS(=O)(=O)c1cccc(-c2c(-c3cccc(OS(N)(=O)=O)c3)nc3sccn23)c1`, `O=c1oc2c(cnc3ccccc32)cc1-c1ccsc1` is higher in growth: 94% for the first, 94.8% for the second.

Compared with `O=C(NNc1nccc(Nc2ccc(S(=O)(=O)Nc3ccncc3)cc2)n1)c1ccccc1`, `c1ccc(C2=NN[C@H](c3cn(-c4ccccc4)nc3-c3ccccc3)C2)cc1` is lower in growth: 101% for the first, 90.3% for the second.

Going from `CCS/C(Nc1ccccc1)=C(\C#N)C(=O)N/N=C/c1ccc(Cl)cc1Cl` to `O=C(COc1ccc(-c2nc3ccccc3[nH]2)cc1)N=Nc1c(O)[nH]c2ccc(Cl)cc12`, the growth rises from 26.6% to 100%.

Going from `CC(C)n1cnc2c(=S)nc[nH]c21` to `C#CCn1cnc2c(Nc3cccc(NC(=O)C=C)c3)ncnc21`, the growth falls from 110% to 82.6%.

First: O=C1c2c(c3c4ccccc4[nH]c3c3ccc4ccccc4c23)C(=O)N1CCN1CCCCC1
Second: O=C1c2cccc3cccc(c23)C(=O)N1N1C(=O)c2cccc3c(N4CCOCC4)ccc(c23)C1=O
The growth of the first is lower: 42.8% for the first, 90.5% for the second.

Going from `CC(=O)OCc1nc(C#N)c(N(C)C)o1` to `CCN(CC)CCCN1C(=O)c2c(c(C)c3c(oc4cc(O)ccc43)c2C)C1=O`, the growth rises from 89.3% to 95.2%.

Compared with `COc1ccc2nc(NC(=O)CSc3nnc4n3S(=O)(=O)c3ccccc3N4C)sc2c1`, `C=CCn1c(SCC(=O)Nc2ccc(C(=O)/C=C/c3cc4cc(OC)ccc4nc3Cl)cc2)nnc1-c1ccc(Br)cc1` is lower in growth: 87.3% for the first, 72.9% for the second.

Going from `CCOP(=O)(OCC)c1nc(-c2ccccc2)oc1NCc1cccnc1` to `CCn1c(=S)[nH]c2c(=O)n(C)c(=O)n(C)c21`, the growth rises from 106% to 116%.

`CCOC(=O)c1c(C)c2c(n1C)CSc1cc(C(=O)c3ccccc3)c(=O)[nH]c1-2` was tested, and the growth was 78.5% [100 µM].

In the case of `COc1ccc(/C=C2\COc3ccc(O)c(O)c3C2=O)cc1`, the growth is reported as 4.68% (active).
With `O=C(Nc1ncc(Cc2ccc(Cl)c(C(F)(F)F)c2)s1)c1ccc2nnsc2c1` the growth was 6.95% (active).
In the case of `COC(=O)c1c2c(c(C)[n+]([O-])c1C)C(=O)C(NCc1ccc(Cl)cc1)=CC2=O`, the growth is reported as 6.15% (active).
`COc1cc(/C=C\c2cc(/C=C\c3ccc(O)c(OC)c3)n(C(=O)COc3ccc(Cl)cc3Cl)n2)ccc1O` was tested, and the growth was 5.87% (active).
With `Cc1ccccc1NC(=O)c1sc2nc(C)c(C(=O)/C=C/c3ccccc3)cc2c1N` the growth was 7.17% (active).
`COc1cc(-c2cc(-c3ccc(N(C)C)cc3)nc(N3CCC(O)CC3)c2C#N)cc(OC)c1OC` was tested, and the growth was -26.8% (active).
`c1cc2[nH]ncc2cc1-c1nc2ccc3[nH]ncc3c2c2c1CCCC2` was tested, and the growth was 1.74% (active).

— PubChem BioAssay (NCI)
